Assay results reported in PubChem BioAssay (NCI).
The panel holds about 83,000 compounds, 20% with a hit somewhere; the sample as a whole holds those more often.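 Assay: single dose, 48 h. Readout: percent growth (0 = no net growth; negative = cell death). Active: <10.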 Calls of active or inactive are those of the source.

Legend:
Assay in all cases: NCI-60 one-dose screen, 48 h (100 = growth as untreated, 0 = no growth, -100 = all killed)
Conditions in all cases: 10 µM unless noted
[1] = tested on: NCI-H23 lung
[2] = tested on: NCI-H226 lung
[3] = tested on: NCI-H322M lung
[4] = tested on: HOP-62 NSCLC
[5] = tested on: NCI-H460 lung
[6] = tested on: HOP-92 NSCLC
[7] = tested on: NCI-H522 lung
[8] = tested on: A549/ATCC NSCLC
[9] = tested on: 786-0 renal
[10] = tested on: COLO 205 colon

Measured: growth

CCCCCCc1nc2c(c(C)nn2-c2ccccc2)c2c1CCCCC2
inactive: [1] 100% | [2] 89.2% | [3] 110% | [4] 91.3% | [5] 110% | [6] 91.5% | [7] 93.2% | [8] 103% | [9] 108% | [10] 107%

O=c1[nH]c(CN2CCN(c3ccccc3F)CC2)nc2sc3c(c12)CCC3
inactive: [1] 105% | [2] 102% | [3] 98.9% | [4] 92.4% | [5] 123% | [6] 89% | [7] 98.7% | [8] 110% | [9] 95.8% | [10] 91.9%

N#CC1=C(N)n2nc(-c3ccncc3)nc2NC1c1cccc2ccccc12 (stereo not given)
inactive: [1] 90.4% | [2] 78.3% | [3] 106% | [4] 88.2% | [5] 100% | [6] 40.4% | [7] 75.2% | [8] 92.4% | [9] 88% | [10] 106%

CC(C)(C)OC(=O)N1C/C(=C\c2cccs2)C(=O)/C(=C/c2cccs2)C1
inactive: [1] 96.3% | [2] 93.1% | [3] 94.3% | [4] 89% | [5] 105% | [6] 82.2% | [7] 79.5% | [8] 86.9% | [9] 81.4% | [10] 117%

OCc1c(-c2ccccc2)nc2sccn12
inactive: [1] 81.9% | [2] 106% | [3] 105% | [4] 95.5% | [5] 106% | [7] 105% | [8] 101% | [9] 101% | [10] 110%
active: [6] -8.39%

COc1ccc(-n2cnc3c(sc4ncc(Cl)cc43)c2=O)cc1
inactive: [1] 93.4% | [2] 97.8% | [3] 45.7% | [4] 96.9% | [5] 49.1% | [6] 42.9% | [7] 93.3% | [8] 67% | [9] 76.8% | [10] 113%

Cc1cc2c(C(C)C)c(O)c(O)c(C=NCCCCCCC(=O)O)c2c(O)c1-c1c(C)cc2c(C(C)C)c(O)c(O)c(C=NCCCCCCC(=O)O)c2c1O
inactive: [1] 21.8% | [2] 74.7% | [3] 38.9% | [4] 39.3% | [5] 13.1% | [6] 13.8% | [8] 30.7% | [9] 38.2% | [10] 14.6%
active: [7] 9.55%

O=c1oc2c([nH]c3ccc4ccccc4c32)c2ccccc12
inactive: [1] 93.6% | [2] 104% | [3] 101% | [4] 103% | [5] 112% | [6] 90.2% | [7] 102% | [8] 134% | [9] 102% | [10] 108%

COc1ccccc1OCC(=O)Nc1sc2c(c1C(N)=O)CCC2
inactive: [1] 114% | [2] 80.7% | [3] 105% | [4] 49.7% | [5] 25.6% | [7] 84.1% | [8] 85.8% | [9] 75.1% | [10] 86.1%
active: [6] 2.69%

COc1cc2c3c(c(=O)oc2cc1OS(=O)(=O)c1ccc(C(F)(F)F)cc1)CCCCC3
inactive: [1] 76.8% | [2] 77.8% | [3] 84.9% | [4] 64% | [5] 89.9% | [6] 56.8% | [7] 71.6% | [8] 75.4% | [9] 72.2% | [10] 93.1%

CNC(=O)c1cc(Oc2ccc3c(c2)sc2nc(-c4ccc(Cl)cc4)cn23)ccn1
inactive: [1] 72.6% | [2] 38.9% | [3] 92.9% | [4] 62.5% | [5] 81.8% | [6] 76.8% | [7] 61.7% | [8] 79.4% | [9] 77.9% | [10] 114%

Cc1c(C(=O)NCc2ccccc2)[n+](=O)c2cc(F)ccc2n1[O-]
inactive: [1] 90.1% | [2] 103% | [3] 117% | [4] 94.8% | [5] 109% | [6] 64.3% | [7] 90.9% | [8] 109% | [9] 101% | [10] 123%

N#CC1=C(N)OC2=C(C(=O)CCC2)C1c1ccco1 (stereo not given)
inactive: [1] 97.1% | [2] 103% | [3] 99.1% | [4] 91.3% | [5] 110% | [6] 106% | [7] 92.7% | [8] 101% | [9] 101% | [10] 110%

CCN1C(=O)/C(=c2\sc3n(c2=O)C2C(NN=3)N(CC)C(=S)N2CC)c2ccccc21 (stereo not given)
inactive: [1] 101% | [2] 92.3% | [3] 103% | [4] 79.2% | [5] 107% | [6] 99.2% | [7] 91.9% | [8] 106% | [9] 99.5% | [10] 103%

Cc1ccc(Oc2nc3ccccc3cc2-c2nnc(Cn3c(COc4ccccc4)nc4ccccc43)o2)cc1
inactive: [1] 66.5% | [2] 64.9% | [3] 92.3% | [4] 49.8% | [5] 94.1% | [6] 14.2% | [7] 70.2% | [8] 81.3% | [9] 62.7% | [10] 84.6%

COc1ccc(/C=C/C(=O)/C=C/c2cc3ccc(Cl)cc3[nH]c2=O)cc1
inactive: [1] 81.1% | [2] 81% | [3] 97.2% | [4] 85.3% | [5] 86.7% | [6] 103% | [7] 82.3% | [8] 93.1% | [9] 94.9% | [10] 90.5%

C=CCN=C1NC(=O)/C(=C/c2cc(C(C)(C)C)c(O)c(C(C)(C)C)c2)S1
inactive: [1] 90.2% | [2] 97.7% | [3] 87.9% | [4] 77.2% | [5] 72.8% | [6] 82.2% | [7] 44.5% | [8] 63.4% | [9] 66.1% | [10] 81.3%

Cc1cc(C(=O)O)c(N)c(C)n1
inactive: [1] 100% | [2] 118% | [3] 106% | [4] 106% | [5] 108% | [6] 93.2% | [7] 107% | [8] 108% | [9] 104% | [10] 119%

Nc1nc(-c2cc3ccccc3o2)cc(=O)c(=O)[nH]1
inactive: [1] 105% | [2] 95.7% | [3] 95.4% | [4] 96.6% | [5] 98.1% | [7] 91.9% | [8] 110% | [9] 107% | [10] 106%
active: [6] -2.74%

CCN(CC)CCCNc1nc(C)cc(Nc2ccc3nc(C)cc(N)c3c2)n1
inactive: [1] 93% | [2] 104% | [3] 95.5% | [4] 81% | [5] 110% | [6] 97.5% | [7] 93.3% | [8] 81% | [9] 97.8% | [10] 97.4%
